This note sets out measurements from PubChem BioAssay (EPA / NIEHS).

The nature of assay [1]: ATG_E_Box_CIS: Attagene CIS-FACTORIAL HepG2 Assay for human Enhancer Box (E-box) (AID 2282936). Particulars: HepG2 E-box cis-reporter transcription, actives raise or lower the signal. The essentials: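 DMSO served as negative control and baseline for bidirectional fitting. Human hepatoma HepG2 cells, transiently transfected with cis-reporter constructs, were dosed 24 h; reporter mRNA read by RT-PCR and capillary electrophoresis.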

A short description of assay [2]: ATG_M_61_CIS: Attagene CIS-FACTORIAL HepG2 Assay for M61 Transcription Factor (Internal Marker) (AID 2282937). Particulars: HepG2 Attagene CIS-FACTORIAL M61 internal marker reporter; actives raise or lower the signal. The gist of the method: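 Endogenous transcription factor activity in HepG2 is read through transiently transfected cis-element reporter units. After 24 h dosing, RNA undergoes reverse transcription, PCR and primer extension with 6-FAM before capillary electrophoresis; DMSO-referenced bidirectional fit.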

Assay [3] is described as follows: ATG_EGR_CIS: Attagene CIS-FACTORIAL HepG2 Assay for human Early Growth Response 1 (EGR1) (AID 2282938). Particulars: HepG2 Attagene CIS-FACTORIAL EGR reporter mRNA; actives raise or lower the signal. The gist of the method: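 Activity is taken as induction or loss of reporter mRNA versus DMSO, fitted bidirectionally. Transcripts from cis-regulated reporter units in transiently transfected HepG2 were measured after 24 h by RT-PCR with capillary electrophoresis.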

Assay [4] can be described thus: ATG_Ets_CIS: Attagene CIS-FACTORIAL HepG2 Assay for human Erythroblast Transformation Specific (ETS) (AID 2282941). Particulars: HepG2 ETS cis-reporter transcription, actives raise or lower the signal. The gist of the method:
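After transient cis-reporter transfection, HepG2 cells receive test chemical for 24 h. Reporter mRNA levels, measured by RT-PCR and capillary electrophoresis fluorescence, are analysed bidirectionally relative to the DMSO baseline.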

For assay [5], the target named is Hepatocyte nuclear factor 3-beta (Homo sapiens) (UniProt Q9Y261). The assay is described as follows: ATG_FoxA2_CIS: Attagene CIS-FACTORIAL HepG2 Assay for human Forkhead box A2 (FOXA2) (AID 2282942). The note with it: HepG2 cis-reporter transcription factor activity, 24 h; actives raise or lower the signal. The gist of the method: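 Reporter transcript induction is measured by fluorescence after capillary electrophoresis of RT-PCR products from HepG2 cells exposed 24 h. Cis-regulated reporter units report endogenous factor activity; curves fitted both directions against DMSO.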

Assay [6] in a line: ATG_FoxO_CIS: Attagene CIS-FACTORIAL HepG2 Assay for human Forkhead box O (FoxO) (AID 2282943). Particulars: HepG2 Attagene cis-reporter, FoxO element, mRNA; actives raise or lower the signal. The gist of the method:
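HepG2, transient MRTU transfection (cis element, endogenous TFs). Dose 24 h. TriZol RNA → oligo(dT) RT → PCR → 6-FAM primer extension → HpaI cut → CE. Gain/loss vs DMSO.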

The nature of assay [7]: ATG_GATA_CIS: Attagene CIS-FACTORIAL HepG2 Assay for human GATA Binding Protein (AID 2282944). The note with it: HepG2 GATA cis-element reporter, Attagene multiplex mRNA; actives raise or lower the signal. The essentials:
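HepG2 cells transiently transfected with multiplexed cis-element reporter units measure endogenous GATA activity; after 24 h compound exposure, reporter mRNA quantified by RT-PCR and capillary electrophoresis. Changes fitted in both directions vs DMSO.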

A short description of assay [8]: ATG_GLI_CIS: Attagene CIS-FACTORIAL HepG2 Assay for human Zinc Finger Protein GLI1 (AID 2282945). Particulars: HepG2, Attagene cis-factorial reporter mRNA, GLI element; actives raise or lower the signal. The gist of the method: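 Bidirectional curve fits relative to DMSO, using reporter mRNA levels from RT-PCR plus capillary electrophoresis. Cells were HepG2 transiently carrying cis-regulated reporter constructs, harvested 24 h after dosing.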

Assay [9] deals with Bile acid receptor (Homo sapiens) (UniProt Q96RI1). The experiment in a line: ATG_IR1_CIS: Attagene CIS-FACTORIAL HepG2 Assay for human Nuclear Receptor Subfamily 1 Group H Member 4 (NR1H4), IR1 submotif (AID 2282946). The note with it: IR1 reporter transcription, actives raise or lower the signal. The gist of the method: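 Cells (human HepG2) carry transiently transfected cis-promoter reporter transcription units. Compounds are incubated 24 h, total RNA is reverse-transcribed and amplified, and labelled fragments are resolved by capillary electrophoresis. Curves use DMSO as baseline.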

The nature of assay [10]: ATG_ISRE_CIS: Attagene CIS-FACTORIAL HepG2 Assay for human Interferon Regulatory Factor 1 (IRF1) binding to an Interferon-Stimulated Response Element (ISRE) (AID 2282948). The note with it: HepG2 ISRE cis-reporter (Attagene), mRNA transcription readout; actives raise or lower the signal. The gist of the method:
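Quantitation relies on labelled RT-PCR fragments separated by capillary electrophoresis. Human HepG2 cells bearing cis-promoter reporter constructs were treated 24 h; DMSO served as baseline for bidirectional fitting.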

A short description of assay [11]: ATG_M_32_CIS: Attagene CIS-FACTORIAL HepG2 Assay for M32 Transcription Factor (Internal Marker) (AID 2282949).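 Further: background control marker of the multiplexed CIS panel rather than a real target.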 Particulars: HepG2 Attagene cis-factorial M32 reporter, mRNA; actives raise or lower the signal. The essentials:
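Internal background marker read-out: RT-PCR/capillary electrophoresis fluorescence of reporter transcripts from transiently transfected HepG2 cells after 24 h chemical exposure. Activity fitted bidirectionally relative to DMSO negative control.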

Assay [12] can be described thus: ATG_M_06_CIS: Attagene CIS-FACTORIAL HepG2 Assay for M06 Transcription Factor (Internal Marker) (AID 2282950). Particulars: HepG2 Attagene CIS-FACTORIAL M06 internal marker reporter; actives raise or lower the signal. The essentials: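 Internal background marker within multiplexed cis-reporter HepG2 system. Cells transiently transfected, dosed 24 h; reporter mRNA measured by RT-PCR, HpaI digestion and capillary electrophoresis. Bidirectional fit relative to DMSO.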

Assay [13] has as its target Hepatocyte nuclear factor 6 (Homo sapiens) (UniProt Q9UBC0). The experiment in a line: ATG_HNF6_CIS: Attagene CIS-FACTORIAL HepG2 Assay for human Hepatocyte Nuclear Factor 6 (HNF6) (AID 2282952). Particulars: HepG2 Attagene cis-factorial HNF6 reporter transcription; actives raise or lower the signal. The gist of the method: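 Multiplexed mRNA reporter assay in transfected HepG2; 24 h dosing; RT-PCR plus capillary electrophoresis fluorescence; DMSO-referenced bidirectional curve fitting.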

The target of assay [14] is Heat shock factor protein 1 (Homo sapiens) (UniProt Q00613). The assay is described as follows: ATG_HSE_CIS: Attagene CIS-FACTORIAL HepG2 Assay for human Heat Shock Transcription Factor 1 (HSE) (AID 2282953). Particulars: HepG2 HSE cis-reporter, Attagene RNA transcription; actives raise or lower the signal. The gist of the method: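 HepG2 cells transfected with cis-promoter reporter units sensing endogenous transcription factor activity; reporter mRNA quantified 24 h post-dose by RT-PCR and capillary electrophoresis of 6-FAM-labelled products. Bidirectional fitting against DMSO.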

Assay [15] in a line: ATG_MRE_CIS: Attagene CIS-FACTORIAL HepG2 Assay for human Metal Responsive Element (MRE) (AID 2282954). The note with it: HepG2 MRE cis-reporter transcription, Attagene multiplex; actives raise or lower the signal. The gist of the method: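 After a 24 h chemical exposure, transiently transfected HepG2 cells yield RNA whose reporter sequences are amplified, FAM-labelled and sized by capillary electrophoresis. Curves are fitted bidirectionally relative to DMSO.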

A short description of assay [16]: ATG_PBREM_CIS: Attagene CIS-FACTORIAL HepG2 Assay for human Phenobarbital-responsive Enhancer Module (PBREM) (AID 2282955). Particulars: HepG2 PBREM cis-reporter, Attagene multiplexed transcription; actives raise or lower the signal. The gist of the method: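 Cells were transfected with cis-element reporter units and treated for 24 h, after which RNA was extracted and reporter transcripts measured by RT-PCR and capillary electrophoresis.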

Assay [17] is described as follows: ATG_GRE_CIS: Attagene CIS-FACTORIAL HepG2 Assay for human Glucocorticoid Response Elements (GRE) (AID 2282947). The note with it: HepG2 GRE cis-reporter, Attagene multiplex mRNA; actives raise or lower the signal. The essentials:
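Assay uses human hepatoma HepG2 cells transfected with cis-promoter reporter units, exposed 24 h. mRNA from reporters detected by RT-PCR plus capillary electrophoresis; DMSO serves as negative control and baseline.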

Assay [18] deals with Hypoxia-inducible factor 1-alpha (Homo sapiens) (UniProt Q16665). The assay is described as follows: ATG_HIF1a_CIS: Attagene CIS-FACTORIAL HepG2 Assay for human Hypoxia Inducible Factor 1 (HIF1A) (AID 2282951). Particulars: HepG2 Attagene cis-factorial HIF1a reporter transcription; actives raise or lower the signal. The gist of the method: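 Fluorescence intensity of capillary-separated, 6-FAM-labelled reporter amplicons gives mRNA induction in HepG2 cells carrying transfected cis-promoter reporter units; cells exposed 24 h, responses fitted up or down from DMSO.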

Assay [19] is described as follows: ATG_ERE_CIS: Attagene CIS-FACTORIAL HepG2 Assay for Estrogen Response Element (ERE) (AID 2282940). The note with it: HepG2 ERE cis-reporter, Attagene RNA transcript; actives raise or lower the signal. The gist of the method:
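HepG2 cells transiently transfected with multiplexed cis-element reporter units, measuring endogenous transcription factor activity; ERE reporter mRNA quantified after 24 h exposure by RT-PCR, fluorescent labelling, HpaI digestion and capillary electrophoresis. Bidirectional change versus DMSO.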

“And” between values parts separate entries of the source, which are not always exact repeats. Equal entries are not always repeated. A structure can be active in one record and inactive in another. The source made the active and inactive calls. How the source made its calls: active means hit-call score of the fitted dose curve at least 0.9, where 1 is the maximum; inactive means score below 0.9.

Chain of Heat shock factor protein 1 (Homo sapiens) (Q00613 whole entry, looked up): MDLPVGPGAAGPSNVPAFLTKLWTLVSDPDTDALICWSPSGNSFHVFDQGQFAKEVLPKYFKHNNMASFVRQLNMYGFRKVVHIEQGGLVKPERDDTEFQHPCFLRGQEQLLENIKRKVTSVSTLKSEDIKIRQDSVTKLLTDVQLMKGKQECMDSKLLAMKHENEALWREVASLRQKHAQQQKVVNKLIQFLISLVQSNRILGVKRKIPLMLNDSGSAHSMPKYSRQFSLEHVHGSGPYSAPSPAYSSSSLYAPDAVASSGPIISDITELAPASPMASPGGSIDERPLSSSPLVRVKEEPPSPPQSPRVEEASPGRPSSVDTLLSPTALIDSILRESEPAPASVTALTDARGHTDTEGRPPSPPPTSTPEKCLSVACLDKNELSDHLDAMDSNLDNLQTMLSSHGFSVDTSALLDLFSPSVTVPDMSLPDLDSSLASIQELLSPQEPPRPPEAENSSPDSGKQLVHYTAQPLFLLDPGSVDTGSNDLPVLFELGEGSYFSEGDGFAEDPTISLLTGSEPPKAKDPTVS
Chain of Hepatocyte nuclear factor 6 (Homo sapiens) (Q9UBC0 whole entry, looked up): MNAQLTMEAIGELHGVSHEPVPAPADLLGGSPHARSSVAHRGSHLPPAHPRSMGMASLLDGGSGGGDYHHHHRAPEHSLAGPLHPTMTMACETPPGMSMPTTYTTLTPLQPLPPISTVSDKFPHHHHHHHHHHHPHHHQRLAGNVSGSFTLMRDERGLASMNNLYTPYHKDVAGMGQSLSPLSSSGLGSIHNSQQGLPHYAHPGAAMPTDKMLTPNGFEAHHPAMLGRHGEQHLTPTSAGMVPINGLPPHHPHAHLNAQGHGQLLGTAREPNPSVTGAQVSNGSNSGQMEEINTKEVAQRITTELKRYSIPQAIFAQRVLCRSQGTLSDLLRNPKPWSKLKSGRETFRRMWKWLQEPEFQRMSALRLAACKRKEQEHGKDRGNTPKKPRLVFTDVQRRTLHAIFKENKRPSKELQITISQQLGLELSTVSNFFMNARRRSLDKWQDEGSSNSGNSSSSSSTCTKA
Chain of Hypoxia-inducible factor 1-alpha (Homo sapiens) (Q16665 whole entry, looked up): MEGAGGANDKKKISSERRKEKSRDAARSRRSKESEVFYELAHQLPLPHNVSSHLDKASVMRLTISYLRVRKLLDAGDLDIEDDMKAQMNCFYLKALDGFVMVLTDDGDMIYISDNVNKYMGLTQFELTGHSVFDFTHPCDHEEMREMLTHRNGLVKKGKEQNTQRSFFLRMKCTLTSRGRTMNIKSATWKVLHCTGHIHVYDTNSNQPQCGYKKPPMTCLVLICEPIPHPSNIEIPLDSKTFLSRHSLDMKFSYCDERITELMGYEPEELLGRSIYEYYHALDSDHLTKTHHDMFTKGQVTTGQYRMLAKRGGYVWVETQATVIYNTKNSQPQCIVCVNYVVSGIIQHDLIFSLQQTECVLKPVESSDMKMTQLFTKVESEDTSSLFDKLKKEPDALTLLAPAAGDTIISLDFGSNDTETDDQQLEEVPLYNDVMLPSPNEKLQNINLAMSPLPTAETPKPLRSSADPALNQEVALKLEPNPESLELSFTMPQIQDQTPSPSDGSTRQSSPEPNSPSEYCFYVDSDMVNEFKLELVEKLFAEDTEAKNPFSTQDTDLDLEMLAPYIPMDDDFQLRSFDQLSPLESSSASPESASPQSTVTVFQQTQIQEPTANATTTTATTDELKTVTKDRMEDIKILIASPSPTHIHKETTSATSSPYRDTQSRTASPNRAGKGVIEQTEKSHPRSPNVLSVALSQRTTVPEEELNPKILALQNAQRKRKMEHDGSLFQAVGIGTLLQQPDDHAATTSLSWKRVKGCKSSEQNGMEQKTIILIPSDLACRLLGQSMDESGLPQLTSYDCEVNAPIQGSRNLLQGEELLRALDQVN
Chain of Hepatocyte nuclear factor 3-beta (Homo sapiens) (Q9Y261 whole entry, looked up): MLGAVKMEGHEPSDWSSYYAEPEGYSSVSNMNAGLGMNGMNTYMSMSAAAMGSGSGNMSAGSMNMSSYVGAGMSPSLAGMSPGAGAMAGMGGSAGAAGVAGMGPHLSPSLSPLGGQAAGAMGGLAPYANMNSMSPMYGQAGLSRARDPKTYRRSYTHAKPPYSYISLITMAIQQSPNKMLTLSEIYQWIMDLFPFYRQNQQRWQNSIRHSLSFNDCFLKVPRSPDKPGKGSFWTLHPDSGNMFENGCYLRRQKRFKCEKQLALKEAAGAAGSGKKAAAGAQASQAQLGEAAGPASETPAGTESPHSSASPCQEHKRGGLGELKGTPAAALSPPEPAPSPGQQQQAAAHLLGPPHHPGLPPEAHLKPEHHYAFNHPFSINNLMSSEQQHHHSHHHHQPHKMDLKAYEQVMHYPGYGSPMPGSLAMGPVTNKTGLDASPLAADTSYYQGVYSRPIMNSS
Chain of Bile acid receptor (Homo sapiens) (Q96RI1 whole entry, looked up, the tested form may be a part): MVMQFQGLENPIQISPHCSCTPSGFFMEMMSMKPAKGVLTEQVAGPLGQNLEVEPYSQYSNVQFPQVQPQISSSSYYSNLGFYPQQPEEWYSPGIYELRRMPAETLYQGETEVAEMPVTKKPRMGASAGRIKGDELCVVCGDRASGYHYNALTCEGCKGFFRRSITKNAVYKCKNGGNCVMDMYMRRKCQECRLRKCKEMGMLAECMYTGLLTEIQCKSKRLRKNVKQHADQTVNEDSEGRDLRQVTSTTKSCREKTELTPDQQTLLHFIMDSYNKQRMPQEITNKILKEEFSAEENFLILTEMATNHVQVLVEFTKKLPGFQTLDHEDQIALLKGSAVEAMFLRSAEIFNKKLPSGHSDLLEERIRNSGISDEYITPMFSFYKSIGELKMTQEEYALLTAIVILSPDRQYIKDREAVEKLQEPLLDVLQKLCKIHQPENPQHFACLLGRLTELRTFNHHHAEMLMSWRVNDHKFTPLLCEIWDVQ

On to `C[C@]12CCC(=O)C=C1CC[C@@H]1[C@@H]2CC[C@]2(C)C(=O)CC[C@@H]12`, for which the outcome in assay [1], in [2], in [3], in assay [4], in [5] and in [6] was inactive. In addition, the call in assay [7], in [8], in assay [9], in [10], in assay [11] and in [12] was inactive. For the same molecule, the molecule was called inactive in assay [13], in [14], in assay [15] and in assay [16].
A word on the AC50: it is the midpoint of the concentration-response curve, whichever way the signal moves. As to `C[C@]12CCC(=O)C=C1CC[C@@H]1[C@@H]2CC[C@@]2(C)[C@H]1CC[C@]2(C)O`, the result in assay [1], in assay [2], in [3], in assay [4], in assay [5] and in assay [6] was inactive. Besides, the call in assay [7], in assay [8], in assay [9], in assay [17], in assay [10] and in assay [11] was inactive. The call in assay [12], in [18], in assay [13], in assay [14], in [15] and in [16] was inactive. The AC50 in assay [15] is 132 µM (active) and 129 µM (active) and 79.4 µM (active).
For the molecule `ClC1=C(Cl)[C@]2(Cl)[C@@H]3[C@@H](Cl)[C@H]4O[C@H]4[C@@H]3C1(Cl)C2(Cl)Cl`, the AC50 in assay [1] was 53 µM (active); in assay [3], 54.9 µM (active); in assay [7] it was 162 µM (active); in assay [10], 57.6 µM (active); in assay [14] it was 85.5 µM (active); in [15], 100 µM (active). The molecule was classed as inactive in assay [2], in assay [19], in assay [4], in assay [5], in assay [6] and in assay [8]. Further, the molecule was classed as inactive in [17], in assay [11], in [12], in assay [18], in [13] and in assay [16].
As for `COc1ccc(O)c(C(C)(C)C)c1`, the outcome in assay [1], in assay [2], in assay [19], in [5], in [6] and in assay [7] was inactive. For the same molecule, the molecule was classed as inactive in assay [8], in assay [9], in [17], in assay [10], in assay [11] and in assay [13]. Further, the result in assay [14] was inactive. The AC50 in [3] was 100 µM (active); in assay [4] it was 111 µM (active); in assay [18], 52.6 µM (active); in [15], 148 µM (active); in [16], 25.7 µM (active).
In the case of `c1cc2ccc3cccc4ccc(c1)c2c34`, the result in assay [1], in assay [2], in assay [3], in assay [19], in assay [4] and in assay [5] was inactive. For the same molecule, the molecule was classed as inactive in [6], in assay [7], in assay [8], in assay [9], in assay [17] and in [10]. The molecule was called inactive in assay [11], in assay [18], in assay [13], in assay [14], in assay [15] and in assay [16].
In the case of `CCC(C)(CC)c1cc(NC(=O)c2c(OC)cccc2OC)on1`, the outcome in assay [1], in [2], in assay [3], in assay [4], in assay [5] and in assay [6] was inactive. Further, the call in assay [7], in [8], in assay [10], in assay [11], in assay [13] and in [14] was inactive. In addition, the values for the concentration at half-maximal activity (AC50) in assay [18], in assay [15] and in assay [16] were 8.77 µM (active), 14.4 µM (active) and 1.43 µM (active), respectively.
